# In the library only some 0.56% were active in any assay of this set; here they are far more common.
# LDHA inh – inhibitors of human lactate dehydrogenase A; actives 0.15% (n = 480,000); purified LDHA, NADH/diaphorase-resazurin fluorescence; stronger effect = lower value; P00338; activity change, % (values are at about 110 or 230 µM); in the data active = activity change below about -30%; inconclusive = mostly about -25% to -30%;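 also: plate controls were DMSO wells for no effect and wells without enzyme for full effect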
#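 Remaining NADH was detected by diaphorase (0.133 mg/mL) converting 37 µM resazurin to fluorescent resorufin, read at 0 and 20 minutes. The preceding 5-minute room-temperature reaction used 2 nM LDHA, 0.2 mM sodium pyruvate and 0.06 mM NADH at pH 7.4.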
# EPAC2 antagonist – blocks human EPAC2 exchange factor; actives 0.18% (n = 360,000); Q8WZA2; Potency, µM (highest dose often 114 µM), for inactives: top-dose activity, negative = inhibition, usual class: inhibitors; EPAC2 GEF exchange of Rap1B-BODIPY-GDP, fluorescence; also: potency is read from the fitted curve at half-maximal effect; % is scaled to controls: 0 for no effect and ±100 for the full control effect; nearly all actives have a fitted effect of over 45% in size
# EPAC2 ag – activates human EPAC2 exchange factor. Q8WZA2. EPAC2 activation, biochemical qHTS; response scale: 100% = 6.5 mM cAMP response. Potency, µM (series often up to 154 µM), inactives show at the top dose activation, hits mostly activators. actives 0.079% (n = 360,000). AID 720711; also: potency is read from the fitted curve at half-maximal effect; nearly all actives have a fitted effect of over 50% in size
#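 Fluorescence exchange assay: 100 nM EPAC2 with 250 nM RAP1B-BODIPY-GDP and 50 uM GDP; compounds tested as a concentration-titration series (qHTS). Loss of Rap1-bound BODIPY-GDP fluorescence read at 480/540 nm; data normalized to 6.5 mM cAMP.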
# USP1 inh – USP1/UAF1 (human) deubiquitinase inhibition | recombinant USP1/UAF1, Ub-Rhodamine cleavage fluorescence | Potency, µM (doses to about 57.1 µM), for the others: at the top dose activity change, negative = inhibition, hits mostly inhibitors | actives 0.23% (n = 390,000) | AID 743255; also: potency is read from the fitted curve at half-maximal effect; % is scaled to controls: 0 for no effect and ±100 for the full control effect; nearly all actives have a fitted effect of over 60% in size
#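 High-throughput fluorogenic screen: 1nM USP1/UAF1 complex, Ub-Rho substrate 150nM final, 50mM HEPES pH 7.8 with 0.5mM EDTA, 0.1 mg/ml BSA, 1mM TCEP and 0.01% Tween-20.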
# EPAC1 agonist – activates human EPAC1 exchange factor; O95398; EPAC1 agonist qHTS, biochemical assay; response scale: 100% = response to 6.5 mM cAMP; Potency, µM (titrated, usually from 154 µM), for the others: top-dose activation, usual class: activators; actives 0.073% (n = 360,000); also: potency is read from the fitted curve at half-maximal effect; nearly all actives have a fitted effect of over 60% in size
#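 EPAC1 100 nM, Rap1B–BODIPY-GDP 250 nM, unlabeled GDP 50 uM; compound titration; 5 min RT; kinetic read ex480/em540 at 5-min intervals ×30 min; data normalized to 6.5 mM cAMP agonist control.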
# EPAC1 antagonist – blocks human EPAC1 exchange factor. O95398. EPAC1 GEF assay, Rap1b-BODIPY-GDP exchange fluorescence. Potency, µM (titrated, usually from 115 µM), for the others: top-dose activity change, negative = inhibition, actives largely listed as inhibitors. actives 0.14% (n = 360,000). AID 720709;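 also: potency is read from the fitted curve at half-maximal effect; plate controls were vehicle for no effect and positive control for full effect; nearly all actives have a fitted effect of over 50% in size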
# * hit, by the source's call; u = inconclusive; x = no result shown. Unless noted, calls follow the shape of the dose curve; as a rule, active = well fitted curve in the direction sought with a large enough effect; inconclusive = small, poorly fitted or top-dose-only effect, or another doubt; inactive = no such curve, though single readings can be large; an effect the other way counts as inactive or inconclusive.
SMILES,LDHA inh,EPAC2 antagonist,EPAC2 ag,USP1 inh,EPAC1 agonist,EPAC1 antagonist
O=C(O)c1ccccc1NS(=O)(=O)c1cccc(-n2sc3ccccc3c2=O)c1,-71*,-5%,6%,u,0%,-29%
CCOC(=O)c1c(C)oc2c1C(=O)c1ccccc1C2=O,7,6%,9%,u,-2%,-3%
COc1ccccc1N1CCN(C(=O)CCC(=O)N2CCN(c3ccccc3OC)CC2)CC1,-5,2%,1%,-7%,16%,0%
CCC(C)c1ccc(S(=O)(=O)N2CCN(CC(O)CN3CCOCC3)CC2)cc1 (stereo unspecified),-33*,0%,7%,-15%,5%,-8%
C[C@H](NC(=O)C1(c2ccccc2)CCN(C(=O)OC(C)(C)C)CC1)C(=O)N[C@@H](C(=O)O)c1ccccc1,-11,17%,0%,-2%,3%,1%
CCOc1cccc(OCCOCCNC(C)(C)C)c1,-32*,-4%,10%,-1%,-9%,-23%
Nc1cccc(N2C(=O)c3cccc4c(N)ccc(c34)C2=O)c1,-6,152%,89µM*,28µM*,100µM*,97%
N#C/C(=C\N1CCN(Cc2ccc3c(c2)OCO3)CC1)c1nc2ccccc2s1,-2,8%,10%,32µM*,3%,-3%
CN(N=Nc1ccc([N+](=O)[O-])cc1)c1ccccc1,-1,347%,100µM*,u,-793%,79µM*
Cc1ccccc1-c1cc2c(nn1)-c1ccccc1C2=O,19,-1%,-2%,32µM*,10%,-18%
Cc1ccc2c(c1C)-c1c(ccc(C)c1C)C(=O)C2=O,19,u,14%,8.9µM*,23%,-9%
CN1CCN(S(=O)(=O)c2ccc(N3CCN(c4cccc(Cl)c4)CC3)nc2)CC1,5,x,x,x,x,x
CC(C(=O)N1CCCC1)N(c1ccc(Cl)cc1)S(C)(=O)=O (stereo unspecified),-6,0%,16%,-10%,-5%,-15%
CC(C)c1cc(C(=O)NOCc2ccccc2)c2ccccc2n1,10,x,x,x,x,x
Cc1cccc(Nc2ncc(Cc3ccccc3C)s2)n1,4,x,x,x,x,x
CN(C)c1nc(Oc2ccc(=O)[nH]n2)nc(N2CCOCC2)n1,-5,25µM*,-7%,10%,7%,-8%
CC1(C)CC(=O)C2=C(C1)c1c(ccc3ccccc13)NC2c1ccc(C(=O)O)cc1 (stereo unspecified),-15,-3%,25%,-29%,-4%,4%
COc1ccc(-c2nc3c4ccccc4n(CC(=O)Nc4cc(F)ccc4F)c(=O)n3n2)cc1,0,x,x,3%,x,x
CCCC1(CC)NC(=O)N(c2ccc(Br)cc2)N1 (stereo unspecified),5,x,x,x,x,x
c1ccc(-c2ccccc2OCCOCCN2CCNCC2)cc1,-6,9%,19%,0%,14%,9%
Nc1cccc2c(O)cc(S(=O)(=O)O)cc12,35,-30%,u,25µM*,u,-21%
CC(Cc1cccs1)N(Cc1ccccc1)C(=O)c1cccc(S(=O)(=O)N2CCOCC2)c1 (stereo unspecified),1,x,x,x,x,x
Cc1nnc(N2C(=O)C(O)=C(C(=O)c3ccco3)C2c2cccc([N+](=O)[O-])c2)s1 (stereo unspecified),5,23%,13%,-15%,-3%,12%
C=CCSc1nc(-c2ccc(OC)cc2)c(C#N)c(=O)n1CC=C,-2,40µM*,-3%,u,-4%,-7%
CCC(C)n1c(=N)c(C#N)cc2c(=O)n3ccccc3nc21 (stereo unspecified),2,87%,56µM*,-16%,-7%,7%
SMILES,LDHA inh,EPAC2 antagonist,EPAC2 ag,USP1 inh,EPAC1 agonist,EPAC1 antagonist
CCOC(=O)N1CCN(/C=C(\C#N)c2nc3ccccc3s2)CC1,-10,-4%,-3%,-19%,7%,u
CCN1CCN(c2oc(-c3ccccc3F)nc2C#N)CC1,-31*,x,x,x,x,x
Cc1c(CCC(=O)O)c(=O)oc2c(C)c3occ(-c4ccc(Cl)cc4)c3cc12,-8,-14%,u,u,u,40µM*
CCOC(=O)N1CCN(c2cc(NCCC(=O)O)c3c4c(onc24)-c2ccccc2C3=O)CC1,16,-17%,11%,14µM*,1%,16%
CCCc1c(C(=O)N/N=C(\C)c2ccc(CC(C)C)cc2)nnn1-c1nonc1N,-10,12%,-3%,-4%,-18%,-7%
O=C(O)C(Cc1c[nH]c2ccccc12)NS(=O)(=O)c1cccc(Cl)c1Cl (stereo unspecified),-5,45µM*,11%,1%,2%,-14%
Oc1ccc(NCc2ccccc2OCc2ccccc2F)cc1,28,-8%,26%,u,16%,79µM*
Cc1cccc(N2C(=O)c3cccc4c(N(C)CCO)ccc(c34)C2=O)c1,17,72%,100µM*,28µM*,112µM*,49%
CC(=O)N1C=CN(C(C)=O)C(c2cn(C)c3ccccc23)C1c1cn(C)c2ccccc12 (stereo unspecified),-6,56µM*,9%,-14%,18%,-7%
CCC(=O)N1CCc2cc(S(=O)(=O)NC(CC(C)C)C(=O)NCc3ccc(F)cc3)ccc21 (stereo unspecified),-17,x,x,-8%,x,x
Cc1ccc(-n2nc3ccc(NC(=O)/C=C/c4ccco4)cc3n2)cc1,-1,-16%,-1%,-5%,-1%,22µM*
CN(C(=O)c1ccccc1Br)C(C)(C)C,1,x,x,x,x,x
CC(OC(=O)c1ccc(S(=O)(=O)Nc2ccccc2F)cc1)C(=O)N1CCCc2ccccc21 (stereo unspecified),7,x,x,x,x,x
O=C1/C(=C/c2cccnc2)SC(=S)N1Cc1ccco1,5,-2%,11%,-9%,0%,-1%
Cc1ccc(-c2nc3cc(Cl)ccc3o2)cc1NC(=O)COc1ccccc1C,-5,x,x,x,x,x
